Counter-ions that a name gives are not always drawn.

The subject of the test is Clostridium sporogenes DSM 1664. Kind of test: growth (OD595) fold change vs plate DMSO controls (fold change (ratio)); higher = more growth. As to conditions: incubation time: 27 h, anaerobic, 37 °C. The procedure, abridged: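 The reported measure is growth: the fold change against the median of DMSO controls on the plate. Absorbance at 595 nm from anaerobic 96-well mGAM cultures grown for 27 h at 37 °C was blank-subtracted, corrected for background with 20 µM compound solutions in water, and converted to OD with a calibration factor of 5. Fold changes above 1.5 appear as NA, and values are the mean of 2 biological replicates.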
As to `CC(C)COCC(CN(Cc1ccccc1)c1ccccc1)N1CCCC1` (stereo unspecified) [Bepridil hydrochloride] (20 µM), the growth was 0.909.
The result for `C[C@@H]1C[C@H]2[C@@H]3CCC4=CC(=O)C=C[C@]4(C)[C@@]3(Cl)[C@@H](O)C[C@]2(C)[C@@]1(OC(=O)c1ccco1)C(=O)CCl` [Mometasone furoate] (20 µM) reads 1.08; that for `c1ccc(-c2ccc(C(c3ccccc3)n3ccnc3)cc2)cc1` (stereo unspecified) [Bifonazole] (20 µM), 1.27; that for `Cc1ncc([N+](=O)[O-])n1CC(C)O` (stereo unspecified) [Secnidazole] (20 µM), 0.
For `CC(=O)[C@H]1CC[C@H]2[C@@H]3C[C@H](C)C4=CC(=O)CC[C@]4(C)[C@H]3[C@@H](O)C[C@]12C` [Medrysone] (20 µM), the growth was found to be 1.08.
In the case of `Cc1ccc(C(=O)c2ccc(CC(=O)O)n2C)cc1` [Tolmetin sodium salt dihydrate] (20 µM), the growth amounted to 1.12.
Consider `COCCOC(=O)C1=C(C)NC(C)=C(C(=O)OC(C)C)C1c1cccc([N+](=O)[O-])c1` (stereo unspecified) [Nimodipine] (20 µM), for which the growth turned out to be 0.946.
Consider `CCCCCCCCCCCCCCCCCCCCCC(=O)Nc1ccn([C@@H]2O[C@H](CO)[C@@H](O)[C@@H]2O)c(=O)n1` [Enocitabine] (20 µM), for which the growth was 0.978.
On to `CCN(CCCc1ccccc1)CCCc1ccccc1` [Alverine citrate salt] (20 µM), for which the growth was 0.998.
Consider `CN(C)CCCC1(c2ccc(F)cc2)OCc2cc(C#N)ccc21` (stereo unspecified) [Citalopram hydrobromide] (20 µM), for which the growth worked out at 0.923.
The figure for `O=C1Nc2ccc(Cl)cc2[C@@](C#CC2CC2)(C(F)(F)F)O1` [Efavirenz] (20 µM) is 1.25.

For the origin of these results see the supplement of paper PMC12494721.
